Data on 4 molecules can be found in PubChem BioAssay (EPA / NIEHS).

Activity calls are given as the source filed them. How the source made its calls: active means hit-call score of the fitted dose curve at least 0.9, where 1 is the maximum; inactive means score below 0.9.

What all share (settings): mRNA level, 48 h; actives raise or lower the signal
Read-out in assay [1]: Apoptosis regulator Bcl-2 (Homo sapiens) (UniProt P10415)
The assay can be described thus: LTEA_HepaRG_BCL2: Life Technologies and Expression Analysis (LTEA) Assay for Bcl-2 gene using HepaRG (AID 2283475). The essentials:
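Each chemical was tested in duplicate on HepaRG cultures held in serum-free induction medium for 48 h, highest concentration 100 uM with half-log dilutions. Transcript levels came from multiplexed qRT-PCR, normalised to housekeeping genes; activity was scored in either direction relative to DMSO.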

Read-out in assay [2]: Caspase-3 (Homo sapiens) (UniProt P42574)
The assay can be described thus: LTEA_HepaRG_CASP3: Life Technologies and Expression Analysis (LTEA) Assay for cysteine-aspartic acid protease (CASP3) using HepaRG (AID 2283477). Put shortly:
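Differentiated human HepaRG cells in serum-free induction medium were exposed 48 h to 8-point half-log concentrations from 100 uM (0.5% DMSO vehicle). CASP3 mRNA was measured by qRT-PCR, normalised to ACTB, GAPDH and POLR2A, with bidirectional fitting against DMSO.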

Read-out in assay [3]: Cytochrome P450 (CYP24A1), CYP24A1 (gene 1591)
The assay is described as follows: LTEA_HepaRG_CYP24A1: Life Technologies and Expression Analysis (LTEA) Assay for Cytochrome P450 (CYP24A1) using HepaRG (AID 2283478). The essentials:
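Differentiated HepaRG cells, pre-cultured 48 h, were exposed in duplicate for 48 h in serum-free induction medium to 8 half-log concentrations (top 100 uM, 0.5% DMSO). CYP24A1 mRNA was quantified by TaqMan qRT-PCR, normalized to ACTB/GAPDH/POLR2A, fitted bidirectionally versus DMSO.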

Read-out in assay [4]: Cytochrome P450 (CYP1A2), CYP1A2 (gene 1544)
The assay can be described thus: LTEA_HepaRG_CYP1A2: Life Technologies and Expression Analysis (LTEA) Assay for Cytochrome P450 (CYP1A2) using HepaRG (AID 2283479). The essentials: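 Differentiated human HepaRG cells in serum-free induction medium were exposed in duplicate for 48 h to 8-point half-log concentrations up to 100 uM in 0.5% DMSO. CYP1A2 mRNA measured by qRT-PCR, normalized to ACTB, GAPDH, POLR2A; bidirectional fit vs DMSO.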

Read-out in assay [5]: cysteine-aspartic acid protease (CASP8), CASP8 (gene 841)
The assay is described as follows: LTEA_HepaRG_CASP8: Life Technologies and Expression Analysis (LTEA) Assay for cysteine-aspartic acid protease (CASP8) using HepaRG (AID 2283480). The essentials:
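qRT-PCR readout of CASP8 mRNA, normalized to three housekeeping genes, after 48 h chemical exposure of HepaRG cells; 8-point half-log series, top 100 uM, 0.5% DMSO vehicle. Bidirectional curve fitting against DMSO baseline.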

Read-out in assay [6]: Cytochrome P450 (CYP2B6), CYP2B6 (gene 1555)
The assay is described as follows: LTEA_HepaRG_CYP2B6: Life Technologies and Expression Analysis (LTEA) Assay for Cytochrome P450 (CYP2B6) using HepaRG (AID 2283481). Put shortly:
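Differentiated HepaRG cells, serum-free induction medium, exposed 48 h in duplicate to 8-point half-log concentrations from 100 uM in 0.5% DMSO. CYP2B6 mRNA by qRT-PCR, normalized to ACTB, GAPDH, POLR2A; bidirectional fit versus DMSO.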

Read-out in assay [7]: Cytochrome P450 2C19 (Homo sapiens) (UniProt P33261)
The assay can be described thus: LTEA_HepaRG_CYP2C19: Life Technologies and Expression Analysis (LTEA) Assay for CYP2C19 using HepaRG (AID 2283482). The essentials:
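Differentiated human HepaRG cells were exposed for 48 h in serum-free induction medium to 8 concentrations (top 100 uM, half-log steps, 0.5% DMSO). CYP2C19 mRNA was measured by qRT-PCR, normalized to ACTB/GAPDH/POLR2A, and fitted bidirectionally against DMSO.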

Read-out in assay [8]: CYP2C8 (gene 1558)
The assay can be described thus: LTEA_HepaRG_CYP2C8: Life Technologies and Expression Analysis (LTEA) Assay for CYP2C8 using HepaRG (AID 2283483). The essentials:
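HepaRG (human liver line), 48 h chemical exposure, 8-pt half-log series from 100 uM, 0.5% DMSO vehicle. Readout: CYP2C8 transcript by qRT-PCR, housekeeping-normalized. Bidirectional fit vs DMSO baseline.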

Read-out in assay [9]: CYP2C9 (gene 1559)
The assay can be described thus: LTEA_HepaRG_CYP2C9: Life Technologies and Expression Analysis (LTEA) Assay for CYP2C9 using HepaRG (AID 2283484). The essentials: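 HepaRG, 48 h dosing, 8-pt half-log series, top 100 uM, 0.5% DMSO vehicle. Read-out: CYP2C9 transcript by TaqMan qRT-PCR, housekeeping-normalized (ACTB/GAPDH/POLR2A). Gain or loss fitted vs DMSO baseline.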

Read-out in assay [10]: CYP2E1 (gene 1571)
The assay can be described thus: LTEA_HepaRG_CYP2E1: Life Technologies and Expression Analysis (LTEA) Assay for CYP2E1 using HepaRG (AID 2283485). Put shortly:
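Assay uses 48 h exposure of HepaRG hepatic cells, eight concentrations to 100 uM. Expression of CYP2E1 is quantified by TaqMan qRT-PCR with ACTB, GAPDH and POLR2A normalization; curves fitted in both directions relative to vehicle.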

Read-out in assay [11]: CYP4A11 (gene 1579)
The assay is described as follows: LTEA_HepaRG_CYP4A11: Life Technologies and Expression Analysis (LTEA) Assay for CYP4A11 using HepaRG (AID 2283486). Put shortly: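 Differentiated HepaRG cells, serum-free induction medium, exposed 48 h in duplicate to 8-point half-log series from 100 uM in 0.5% DMSO. CYP4A11 mRNA measured by qRT-PCR, normalized to ACTB, GAPDH, POLR2A; bidirectional fit versus DMSO.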

Read-out in assay [12]: Cytochrome P450 3A4 (Homo sapiens) (UniProt P08684)
The assay can be described thus: LTEA_HepaRG_CYP3A4: Life Technologies and Expression Analysis (LTEA) Assay for CYP3A4 using HepaRG (AID 2283487). The essentials: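 HepaRG, 48 h exposure, 8-pt CRC from 100 uM (half-log), 0.5% DMSO, duplicates; serum-free induction medium. Readout: CYP3A4 mRNA, qRT-PCR, ACTB/GAPDH/POLR2A normalization. Bidirectional fit vs DMSO.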

Read-out in assay [13]: DNA damage-inducible transcript 3 (DDIT3), DDIT3 (gene 1649)
The assay is described as follows: LTEA_HepaRG_DDIT3: Life Technologies and Expression Analysis (LTEA) Assay for DNA damage-inducible transcript 3 (DDIT3) using HepaRG (AID 2283488). The essentials:
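Eight-point concentration-response (100 uM highest, half-log dilutions) in HepaRG, 48 h, duplicate wells. Endpoint: qRT-PCR mRNA, normalized (ACTB, GAPDH, POLR2A), bidirectional fitting with DMSO as baseline.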

Read-out in assay [14]: Pro-epidermal growth factor (Homo sapiens) (UniProt P01133)
The assay is described as follows: LTEA_HepaRG_EGF: Life Technologies and Expression Analysis (LTEA) Assay for Epidermal growth factor (EGF) using HepaRG (AID 2283489). Put shortly: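 Differentiated human HepaRG cells, plated 48 h then switched to serum-free induction medium, were exposed for 48 h to test chemicals (8-point half-log series, top 100 uM, 0.5% DMSO). EGF mRNA was quantified by qRT-PCR, normalized to ACTB, GAPDH, POLR2A.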

Read-out in assay [15]: Early growth response protein 1 (EGR1) transcription factor, EGR1 (gene 1958)
The assay can be described thus: LTEA_HepaRG_EGR1: Life Technologies and Expression Analysis (LTEA) Assay for Early growth response protein 1 (EGR1) transcription factor using HepaRG (AID 2283490). Put shortly: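 HepaRG, 48 h exposure, 8-pt half-log series from 100 uM, 0.5% DMSO vehicle; EGR1 transcript by TaqMan qRT-PCR (Fluidigm array), housekeeping-normalized; bidirectional fit relative to DMSO baseline.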

Read-out in assay [16]: Ezrin (EZR), EZR (gene 7430)
The assay can be described thus: LTEA_HepaRG_EZR: Life Technologies and Expression Analysis (LTEA) Assay for Ezrin (EZR) using HepaRG (AID 2283491). The essentials:
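Read-out is EZR transcript level by qRT-PCR, normalized to three housekeeping genes and fitted bidirectionally against the DMSO control. Human HepaRG cells received test chemicals for 48 h at eight half-log concentrations up to 100 uM in 0.5% DMSO.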

Read-out in assay [17]: CYP3A5 (gene 1577)
The assay can be described thus: LTEA_HepaRG_CYP3A5: Life Technologies and Expression Analysis (LTEA) Assay for CYP3A5 using HepaRG (AID 2283493). Put shortly: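 Readout was CYP3A5 mRNA by qRT-PCR. HepaRG cultures were exposed for 48 h in serum-free induction medium to chemicals at up to 100 uM, and responses were fitted in both directions relative to DMSO vehicle.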

Read-out in assay [18]: Fatty Acid-Binding Protein 1 (FABP1), FABP1 (gene 2168)
The assay can be described thus: LTEA_HepaRG_FABP1: Life Technologies and Expression Analysis (LTEA) Assay for Fatty Acid-Binding Protein 1 (FABP1) using HepaRG (AID 2283494). The essentials:
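qRT-PCR readout of FABP1 transcript (normalized to three housekeeping genes) after 48 h chemical exposure of HepaRG cells; eight concentrations, half-log steps, max 100 uM, 0.5% DMSO vehicle; gain or loss fitted relative to DMSO baseline.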

Apoptosis regulator Bcl-2 (Homo sapiens), sequence (P10415 whole entry, looked up): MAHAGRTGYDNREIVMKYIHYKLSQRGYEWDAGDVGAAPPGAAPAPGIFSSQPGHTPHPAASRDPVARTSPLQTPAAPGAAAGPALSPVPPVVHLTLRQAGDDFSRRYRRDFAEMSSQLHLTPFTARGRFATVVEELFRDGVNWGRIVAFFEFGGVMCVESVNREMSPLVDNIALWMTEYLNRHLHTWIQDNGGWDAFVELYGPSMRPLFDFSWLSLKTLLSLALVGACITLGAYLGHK
Caspase-3 (Homo sapiens), sequence (P42574 whole entry, looked up): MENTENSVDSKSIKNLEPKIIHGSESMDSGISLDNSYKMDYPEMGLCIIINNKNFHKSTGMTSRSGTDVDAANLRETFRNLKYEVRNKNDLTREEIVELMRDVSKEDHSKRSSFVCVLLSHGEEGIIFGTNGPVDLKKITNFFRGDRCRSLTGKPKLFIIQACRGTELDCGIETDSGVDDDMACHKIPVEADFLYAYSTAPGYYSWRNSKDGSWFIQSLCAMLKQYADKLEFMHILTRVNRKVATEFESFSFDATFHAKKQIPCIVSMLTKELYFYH
Cytochrome P450 2C19 (Homo sapiens), sequence (P33261 whole entry, looked up): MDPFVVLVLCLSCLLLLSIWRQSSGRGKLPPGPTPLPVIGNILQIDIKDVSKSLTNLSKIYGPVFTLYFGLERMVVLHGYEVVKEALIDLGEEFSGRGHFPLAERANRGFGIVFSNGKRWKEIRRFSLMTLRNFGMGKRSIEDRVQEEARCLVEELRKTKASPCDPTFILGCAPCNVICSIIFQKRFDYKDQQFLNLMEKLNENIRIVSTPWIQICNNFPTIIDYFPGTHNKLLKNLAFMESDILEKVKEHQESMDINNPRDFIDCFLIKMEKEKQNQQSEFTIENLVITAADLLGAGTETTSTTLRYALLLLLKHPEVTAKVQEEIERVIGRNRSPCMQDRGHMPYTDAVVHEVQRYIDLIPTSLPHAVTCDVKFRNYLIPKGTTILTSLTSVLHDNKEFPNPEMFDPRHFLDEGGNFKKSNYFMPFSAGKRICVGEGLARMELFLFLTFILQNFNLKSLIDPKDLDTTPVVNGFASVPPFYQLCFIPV
Cytochrome P450 3A4 (Homo sapiens), sequence (P08684 whole entry, looked up): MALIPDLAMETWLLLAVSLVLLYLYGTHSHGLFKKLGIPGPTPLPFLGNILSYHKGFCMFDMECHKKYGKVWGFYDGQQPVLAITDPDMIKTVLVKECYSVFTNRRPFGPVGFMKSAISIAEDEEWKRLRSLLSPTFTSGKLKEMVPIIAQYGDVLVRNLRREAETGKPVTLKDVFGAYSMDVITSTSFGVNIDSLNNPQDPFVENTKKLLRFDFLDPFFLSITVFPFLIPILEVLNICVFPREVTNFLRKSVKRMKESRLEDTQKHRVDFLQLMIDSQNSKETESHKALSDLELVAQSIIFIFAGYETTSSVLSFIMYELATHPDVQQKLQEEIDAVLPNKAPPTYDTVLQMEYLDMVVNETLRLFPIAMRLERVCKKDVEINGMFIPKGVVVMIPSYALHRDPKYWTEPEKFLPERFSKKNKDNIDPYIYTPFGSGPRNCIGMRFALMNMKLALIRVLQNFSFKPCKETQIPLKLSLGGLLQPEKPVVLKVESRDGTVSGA

Broadly, the AC50 is the concentration at which the activity in the assay is half-maximal. Regarding `Nc1cccc2c(N)cccc12`, the outcome in [1], in [2], in assay [3], in assay [5], in assay [7] and in assay [8] was inactive. Further, the call in [9], in assay [12], in [13], in assay [14], in assay [15] and in [16] was inactive. In assay [17], the molecule was called inactive. For the same molecule, the AC50 in assay [4] is 20.1 µM (active); in [6], 2.68 µM (active); in [10] it was 50 µM (active); in [11], 50 µM (active); in [18], 50 µM (active).
For `C#C[C@]1(O)CC[C@H]2[C@@H]3CCC4=CC(=O)CC[C@@H]4[C@H]3CC[C@@]21C`, the molecule was classed as inactive in assay [1], in assay [2], in assay [3], in [4], in assay [5] and in assay [13]. In addition, the molecule was classed as inactive in [15], in assay [16] and in assay [18]. The concentration at half-maximal activity (AC50) in assay [6] is 9.72 µM (active); in assay [7], 9.92 µM (active); in [8], 6.29 µM (active); in assay [10], 0.124 µM (active); in assay [11], 0.0465 µM (active); in assay [14], 22.9 µM (active).
As to `CC1=C(/C=C/C(C)=C/C=C/C(C)=C/C(=O)O)C(C)(C)CCC1`, the outcome in assay [1], in assay [2], in [5], in assay [8], in assay [9] and in [13] was inactive. Also, the molecule was classed as inactive in assay [15] and in assay [17]. The AC50 in [3] is 12.8 µM (active); in assay [4] it was 1.75 µM (active); in assay [6], 6.58 µM (active); in [7] it was 27 µM (active); in assay [10] it was 20.8 µM (active); in [11], 4.34 µM (active). Further, the AC50 in assay [14] is 28 µM (active); in assay [16], 0.495 µM (active); in assay [18], 13.6 µM (active).
For `CCOC(=O)CC(O)(CC(=O)OCC)C(=O)OCC`, the outcome in assay [1], in assay [2], in [3], in assay [4], in assay [5] and in [6] was inactive. The call in [7], in [8], in assay [9], in assay [10], in assay [11] and in assay [12] was inactive. Besides, the outcome in assay [13], in assay [14], in assay [15], in [16], in [17] and in assay [18] was inactive.
